Outcome and Potency data for ten molecules are collected here from PubChem BioAssay (Tox21).

Molecules are shown by their SMILES. Records with an inconclusive call do not appear. Unmarked numbers belong to inactive results. Activity calls are given as the source filed them. Unless noted, the call rests on the fitted dose curve; in most records, active means well fitted curve in the direction sought with a large enough effect in the repeat runs; inconclusive means weak or mixed curves; inactive means no such curve, though single readings can be large; an effect the other way counts as inactive or inconclusive.

Test [1] in a line: qHTS assay to identify small molecule agonists of the NFkB signaling pathway (AID 1159509; active means well fitted curve in the direction sought with a large enough effect in the signal ratio in the repeat runs, not every such curve was filed as active; the % refers to the signal ratio; further: series mostly up to about 61 µM). In short, it runs like this: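 Beta-lactamase reporter assay run in quantitative high-throughput format on an NF-kB-responsive ME-180 line, with 5 hr compound treatment and a FRET-based blue/green fluorescence readout.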
(In general: qHTS replaces the single test concentration by a dilution series.)

The nature of test [2]: qHTS assay to identify small molecule agonists of the NFkB signaling pathway - cell viability counter screen (AID 1159515; calls by dose curve; further: series mostly up to about 61 µM; nearly all actives have a fitted effect of over 55% in size). In short, it runs like this: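 Cells are seeded (2,000 NFkB-bla ME-180 per well), rested overnight, and dosed with DMSO-dissolved compounds for 5 hr at 37 C. Viability is then read by CellTiter-Glo luminescence after 30 min at room temperature.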
The nature of test [3]: qHTS assay to identify small molecule agonists of the endoplasmic reticulum stress response signaling pathway (AID 1159516; active means well fitted activation curve with a large enough effect in the signal ratio in the repeat runs, not every such curve was filed as active; the % refers to the signal ratio). In short, it runs like this: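 Cells are seeded at 1,500 per well and incubated overnight. Compounds in DMSO are added for 5 hr at 37 C, then beta-lactamase FRET substrate for 2 hr at room temperature, and fluorescence at 460 and 530 nm is measured.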

A short description of test [4]: qHTS assay to identify small molecule agonists of the endoplasmic reticulum stress response signaling pathway - cell viability counter screen (AID 1159517; calls by dose curve;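 further: HeLa cells carrying an ER stress response element beta-lactamase reporter; series mostly up to about 61 µM; nearly all actives have a fitted effect of over 50% in size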). In short, it runs like this: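 After overnight attachment, ESRE-bla HeLa cells were treated with Tox21 library compounds for 5 hr. CellTiter-Glo luminescence, read 30 min post-addition at room temperature, reported viability.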

Test [5] in a line: qHTS assay to identify small molecule antagonists of the retinoid-related orphan receptor gamma (ROR-gamma) signaling pathway - cell viability counter screen (AID 1159520). Further: nearly all actives have a fitted effect of over 50% in size. In short, it runs like this: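 Cytotoxicity was read from cellular ATP (CellTiter-Glo luminescence) after 16 hr at 37 C with 1 uM doxycycline induction. The inducer was added 2 hr after compound transfer to Tet-on ROR gamma CHO cells.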

The target in test [6] is Nuclear receptor ROR-gamma (Homo sapiens) (UniProt P51449). The experiment in a line: qHTS assay to identify small molecule antagonists of the retinoid-related orphan receptor gamma (ROR-gamma) signaling pathway (AID 1159521;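 further: CHO cells with doxycycline inducible ROR-gamma driving an RORE luciferase reporter; top concentration of the series differs between compounds; nearly all actives have a fitted effect of over 50% in size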). In short, it runs like this: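 Decreased RORE-driven luciferase luminescence indicates antagonism. Tet-on RORγ CHO cells received compound, then 1 uM final doxycycline 2 h later; signal read after 16 h incubation.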

Test [7] in a line: qHTS assay to identify small molecule agonists of the AP-1 signaling pathway (AID 1159526; calls by dose curve).
The target in test [8] is Retinoic acid receptor RXR-alpha (Homo sapiens) (UniProt P19793). Kind of test: qHTS assay to identify small molecule agonists of the RXR signaling pathway (AID 1159527; calls by dose curve; further: nearly all actives have a fitted effect of over 35% in size; further: potency means the concentration at half of the fitted maximal effect). Summed up: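 16 hr incubation of compound-treated RXR-alpha-UAS-bla HEK 293T cells (2% charcoal-stripped FBS, 37 C) preceded a 2 hr room-temperature LiveBLAzer FRET substrate step and blue/green fluorescence measurement.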
Sequence of Retinoic acid receptor RXR-alpha (Homo sapiens) (P19793 whole entry, looked up): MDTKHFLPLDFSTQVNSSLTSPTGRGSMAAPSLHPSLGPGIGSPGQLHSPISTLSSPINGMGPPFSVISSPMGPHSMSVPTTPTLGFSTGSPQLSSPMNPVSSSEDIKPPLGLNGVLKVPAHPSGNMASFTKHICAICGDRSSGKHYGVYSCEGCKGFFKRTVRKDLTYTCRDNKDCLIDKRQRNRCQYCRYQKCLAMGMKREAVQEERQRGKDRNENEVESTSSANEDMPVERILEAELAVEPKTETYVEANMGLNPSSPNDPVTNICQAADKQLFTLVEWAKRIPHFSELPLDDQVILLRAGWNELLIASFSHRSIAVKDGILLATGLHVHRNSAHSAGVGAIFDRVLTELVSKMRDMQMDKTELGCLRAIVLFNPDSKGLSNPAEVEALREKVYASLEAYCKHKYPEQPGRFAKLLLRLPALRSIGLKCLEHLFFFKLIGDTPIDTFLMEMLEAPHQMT

A short description of test [9]: qHTS assay to identify small molecule agonists of the RXR signaling pathway - cell viability counter screen (AID 1159529).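 Further: HEK 293T cells carrying an RXR-alpha UAS beta-lactamase reporter; series mostly up to about 77 µM; nearly all actives have a fitted effect of over 50% in size.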 Summed up: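 In this parallel viability measure, GeneBLAzer RXR-alpha HEK 293T cells (2% charcoal-stripped FBS) were given a 5 hr preincubation, treated with compounds 16 hr at 37 C, and read by CellTiter-Glo luminescence.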
Test [10] is described as follows: qHTS assay to identify small molecule antagonists of the retinoid acid receptor (RAR) signaling pathway - cell viability counter screen (AID 1159551). Further: nearly all actives have a fitted effect of over 35% in size. In short, it runs like this:
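Cells (C3RL4) are plated, incubated overnight, dosed with compound in DMSO, then given retinol at 1 uM final. After 6 h at 37 C, CellTiter-Glo is added and luminescence read following 30 min at room temperature.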

Test [11] in a line: qHTS assay to identify small molecule antagonists of the estrogen related receptor (ERR) signaling pathway - cell viability counter screen (AID 1224818). Further: series mostly up to about 46 µM. Summed up: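 ERR cells, 2,000/well; 6 h settle at 37 C/5% CO2; compound pin transfer (DMSO); 17.5 h at 37 C; CellTiter-Fluor, 30 min, fluorescence read.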
Test [12] is described as follows: qHTS assay to identify small molecule antagonists of the estrogen related receptor (ERR) signaling pathway (AID 1224819). Summed up:
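qHTS in ERR cells, 2,000/well, 1536 format. Cpd (DMSO) added after 6 h settle, 18 h 37 C. One-Glo luminescence, 30 min RT.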

Test [13] is described as follows: qHTS assay to identify small molecule agonists of the estrogen related receptor (ERR) signaling pathway (AID 1224820). Summed up: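 Following a 6 h settling period, 2,000 ERR cells per well receive DMSO-dissolved compounds by pin tool and incubate 18 h at 37 C; agonist activity is scored from One-Glo luminescence read 30 min post-addition.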
In test [14] the test system is estrogen-related receptor alpha (ERRalpha) with PGC-1alpha coactivator, human. Kind of test: qHTS assay to identify small molecule antagonists of the estrogen related receptor signaling pathway with the pleiotropic PPARgamma coactivator (PGC) (AID 1224821; calls by dose curve). In short, it runs like this:
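Screening used NTP's PGC/ERR cells, dosed via pin tool with compound in DMSO alongside positive and negative controls. After 18 h at 37 C, One-Glo reagent sat 30 min at room temperature before luminescence detection.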

Test [15] can be described thus: qHTS assay to identify small molecule antagonists of the estrogen related receptor signaling pathway with the pleiotropic PPARgamma coactivator (PGC) cell viability counter screen (AID 1224822; further: series mostly up to about 46 µM). Summed up: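 Multiplexed viability counter screen run in PGC/ERR cells treated with compounds for 17.5 h at 37 C; live-cell protease signal measured by CellTiter-Fluor fluorescence.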

Test [16] is described as follows: qHTS assay to identify small molecule agonists of the vitamin D receptor (VDR) signaling pathway - cell viability counter screen (AID 743224). In short, it runs like this: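 Cells: VDR-bla, 2,000/well, settled 4 h. Treatment: compounds in DMSO, 16 h, 37C/5% CO2. Readout: CellTiter-Glo luminescence after 30 min RT.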
Test [17] in a line: qHTS assay to identify small molecule antagonists of the vitamin D receptor (VDR) signaling pathway - cell viability counter screen (AID 743225). Further: nearly all actives have a fitted effect of over 50% in size. Summed up: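 Parallel cytotoxicity test: VDR-UAS-bla HEK 293T, 3 nM (final) 1-alpha,25-dihydroxyvitamin D3 with test compound, 16 h, 37C. Endpoint is CellTiter-Glo luminescence in the same wells.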
Test [18] can be described thus: qHTS assay to identify small molecule agonists of the AP-1 signaling pathway - cell viability counter screen (AID 1159525; calls by dose curve; further: nearly all actives have a fitted effect of over 55% in size). Summed up:
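Intracellular ATP by Cell Titer Glo luminescence (30 min, RT) in the same ME-180 AP-1-bla wells after the 5 h compound exposure at 37 °C. Normalised to tetra n-octyl ammonium bromide and DMSO controls.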

A short description of test [19]: qHTS assay to identify small molecule agonists of the retinoic acid receptor (RAR) signaling pathway (AID 1159553). Summed up:
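Seed C3RL4 reporter cells at 1,000 per well and incubate overnight at 37 C. Add compounds in DMSO, incubate 6 hr. Add luciferase reagent, wait 30 min at room temperature, read luminescence.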

Test [20] can be described thus: qHTS assay to identify small molecule antagonists of the retinoic acid receptor (RAR) signaling pathway (AID 1159552; further: nearly all actives have a fitted effect of over 50% in size). In short, it runs like this: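 C3RL4 RARE-luc cells, overnight plating; retinol 1 uM final added right after compound; 6 hr 37 C; luciferase read at 30 min RT.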

Regarding `C[C@@H](O)[C@H]1C(=O)N2C(C(=O)O)=C(SCCN=CN)C[C@H]12`, the molecule was classed as inactive in [1], in [2], in test [3], in test [5], in test [6] and in [7]. Moreover, the outcome in test [9], in [10], in test [11], in [12], in test [13] and in test [14] was inactive. Further, the call in test [15] was inactive. The Potency entry in [4] and in test [8] was “inactive” each time.

`COc1cc(NS(=O)(=O)c2ccc(N)cc2)nc(OC)n1`: the Potency entry in test [16], in test [4] and in [8] was “inactive” each time. Moreover, the outcome in [17], in [1], in test [2], in test [3], in [5] and in [6] was inactive. Also, the result in test [7], in [9] and in test [10] was inactive.

As to `CC(C)(C)c1n[nH]c(=S)n(N)c1=O`, the Potency result in test [16], in [4] and in test [8] was “inactive” in each case. Besides, the molecule was classed as inactive in [17], in [1], in test [2], in test [3], in [5] and in test [6]. Further, the molecule was called inactive in test [18], in [7] and in test [10].

Regarding `CC(C)CC(=O)O`, the Potency entry in test [16], in test [4] and in [19] was “inactive” each time. The call in [17], in test [1], in test [2], in [3], in test [5] and in test [6] was inactive. Further, the call in [18] and in test [7] was inactive. In addition, the Potency in [8] is 10.7 µM (active).

For `C=Cc1ccccn1`, the Potency entry in [16], in test [4], in test [8] and in test [19] was “inactive” in each case. For the same molecule, the call in test [17], in [1], in test [2], in test [3], in test [6] and in [18] was inactive. Moreover, the molecule was called inactive in [7], in test [9] and in [10].

Turning to `COP(=O)(OC)OC(c1ccc(Cl)cc1)P(=O)(OC)OC` (stereo unspecified), the Potency entry in [16], in test [4] and in test [8] was “inactive” throughout. In addition, the result in [17], in [1], in test [2], in [3], in test [5] and in [6] was inactive. Further, the molecule was classed as inactive in test [7], in [9], in test [10] and in [20].

As for `CC(C)(C)c1cc(CCC(=O)NN)cc(C(C)(C)C)c1O`, the Potency entry in test [16], in test [4] and in [8] was “inactive” in each case. In addition, the call in test [1], in test [2], in test [3], in test [6], in test [18] and in test [7] was inactive. Further, the call in test [9], in [10] and in test [20] was inactive.

Take `COc1cc(N)ccc1C`: the molecule was called inactive in [17], in [1], in test [2], in test [3], in test [5] and in test [6]. Besides, the outcome in test [7], in [9] and in test [20] was inactive. For the same molecule, the Potency entry in test [4], in test [8] and in test [19] was “inactive” throughout.

Consider `O=C1CCCC(=O)O1`, for which the Potency result in [16], in test [4] and in test [8] was “inactive” throughout. Moreover, the call in [17], in test [1], in test [2], in [3], in test [6] and in [18] was inactive. Further, the call in test [7], in test [9], in test [10] and in [20] was inactive.

Turning to `CCCCNC1CC(C)(C)NC(C)(C)C1`, the Potency result in [16], in test [4] and in test [8] was “inactive” each time. For the same molecule, the call in test [17], in test [1], in test [2], in test [3], in test [5] and in [6] was inactive. The molecule was classed as inactive in [18], in test [7] and in test [10].
